The source of these data is PubChem BioAssay (NCATS).

The structures appear in SMILES notation. Results filed as inconclusive are left out. A call without a number means that no potency is given here. Calls of active or inactive are those of the source. Calls follow the shape of the dose curve; as a rule, active = well fitted inhibition curve with a large enough effect; inconclusive = small, poorly fitted or top-dose-only effect; inactive = flat fitted curve, though single readings scatter.
Potency is read from the fitted curve at half-maximal effect.

Calcium and integrin-binding protein 1 (Homo sapiens), sequence (Q99828 whole entry, looked up): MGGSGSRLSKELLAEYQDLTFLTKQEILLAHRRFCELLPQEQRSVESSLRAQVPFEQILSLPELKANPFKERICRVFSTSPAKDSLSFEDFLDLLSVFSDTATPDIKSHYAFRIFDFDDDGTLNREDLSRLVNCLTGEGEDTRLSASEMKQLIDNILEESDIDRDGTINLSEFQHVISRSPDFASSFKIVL

For this assay, the target named is Calcium and integrin-binding protein 1 (Homo sapiens) (UniProt Q99828). The assay can be described thus: Primary qHTS for Identification of Calcium Integrin Binding Protein 1 (CIB1) Competitor (AID 1508620). The settings on record: CIB1-GST / FITC-alphaIIb peptide fluorescence polarization; series mostly up to 114 µM. From the text:
Assay Provider: Ulhas P. Naik, PhD Sidney Kimmel Medical College Thomas Jefferson University, Philadelphia, PA Primary function of platelets is to maintain hemostasis. At the site of vascular injury, platelets adhere to adhesive proteins such as collagen and von Willebrand factor. Adherent platelets are activated and generate soluble platelet agonists such as thrombin, ADP and thromboxane A2. Following exposure of circulating platelets to these agonists, results in platelet shape change, granule secretion and activation of platelet integrin alphaIIb-beta3. Ligand binding to activated integrin alphaIIb-beta3 triggers outside-in signaling, leading to platelet aggregation, stabilization of platelet plug, and clot retraction. Upon atherosclerotic plaque rupture also causes platelet plug formation, which underlies a number of cardiovascular diseases such as myocardial infraction and stroke. A number of anti-platelet drugs such as aspirin, clopidogrel, prasugrel, vorapaxar, and eptifibatide are currently available to prevent the thrombotic complications. However, these anti-platelet agents have several limitations including inherent variability in individual responses, developing resistance, and serious bleeding side effects. For these reasons they are not suitable for long-term protection. Based on the experiences with current anti-platelet drugs, it appears that the most useful therapeutic approach is to intersect the secondary responses such as integrin outside-in signaling or recruitment of platelets by TxA2 and secreted ADP. Compounds, which can largely preserve the primary hemostatic function of platelets but inhibit secondary response will be most desired therapeutic agents for treatment of cardiovascular disease. CIB1 is a calcium integrin binding protein, which specifically interact with the alphaIIb subunit of integrin alphaIIb-beta3. Binding of CIB1 to alphaIIb regulates the outside-in signaling in platelets, which is needed for thrombus stabilization and thrombus growth. […] Therefore, we propose that discovery of a small molecule that can prevent the association of CIB1 and alphaIIb-beta3 will be a potential anti-platelet agent that can block the thrombus formation without undue effect on hemostasis. Reference: [1] Naik MU, Nigam A, Manrai P, et al. CIB1 deficiency results in impaired thrombosis: the potential role of CIB1 in outside-in signaling through integrin alpha IIb beta 3. J Thromb Haemost.
PROTOCOL TABLES SEQUENCE No. (1, 2, 3, etc.); […] (e.g., Cells, Incubation, Reagent, etc.); VALUE and DESCRIPTION. 1; Reagent; 3 uL; Protein or buffer (4/3x) 2; Compound; 46 nL; Control inhibitor / compound library 3; Time; 15 min; Room temperature incubation 4; Reagent; 1 uL; Fluorescent labeled peptide (4x) 5; Time; 1000 rpm; Centrifuge 6; Time; 15 min; Room temperature incubation 7; Detection; Ex 480/ Em 540; ViewLux Fluorescence Read NOTES (numbers refer to sequence above) 1; Protein Mixture: C1B1-GST (final concentrations of 1 uM). […] 3; Room temperature incubation. 4; Fluorescent Labeled Peptide: FITC-aIIb (final concentration of 100 nM). Sequence of alphaIIb peptide: Acetyl-[…]-FITC (purity is 95.83%). 5; Centrifuge 1000 rpm (164 g) for 15 seconds. 6; Room temperature incubation. 7; ViewLux Fluorescent Polization Read: excitation = 480(20) / emission = 540(25) S and P; FITC Dichroic mirror.
In the case of `O=C(Nc1ccc2c(c1)OCCO2)Nc1nnc(-c2ccncc2)s1`, the Potency entry was “inactive”. The entry for `CCN(CC)CCn1c(-c2ccccc2)nc2c(NC3CCCCC3)nc(C)nc21` is “inactive”; for `COC(=O)c1ccccc1S(=O)(=O)Nc1ccc(OC)cc1` it is “inactive”; for `COc1ccccc1N1C(=O)c2ccccc2C1=O` it is “inactive”.

`CC(C)N1CCc2c(sc(NC(=O)Cc3ccccc3)c2-c2nc3ccccc3s2)C1`: the Potency is 28.2 µM (active). In the case of `NC(=O)C1CCN(c2nc(-c3ccccc3Cl)cs2)CC1`, the Potency result is “inactive”. The entry for `N#Cc1ccc(NC(=O)Nc2nnc(-c3ccncc3)s2)cc1` is “inactive”. The value for `O=C1Nc2ccccc2/C1=C\c1ccc(O)c(Cl)c1` was “inactive”; that for `Cc1ccc(OCCn2c(CCNC(=O)c3cc([N+](=O)[O-])ccc3[N+](=O)[O-])nc3ccccc32)cc1` was “inactive”; that for `CC(C)(C)OC(=O)N1CCN(c2ccc(NCc3nnc(-c4ccc(C#N)cc4)o3)cc2)CC1` was “inactive”. The value for `Clc1cccc(CSc2nc3ncc(Br)cc3[nH]2)c1` was “inactive”. Take `Cc1nc(NC2CCCCC2)c2nc(-c3ccccc3)n(CCN3CCCC3)c2n1`: the Potency entry was “inactive”. Take `CC(C)(C)c1ccc(-n2cnc3cc(C(=O)N4CCCCC4)ccc32)cc1`: the Potency result was “inactive”. The value for `COc1ccc(-c2nnc3n2N=C(c2c(OC)cccc2OC)CS3)cc1` was “inactive”; that for `O=C1NS(=O)(=O)c2cscc21` was “inactive”.

Regarding `O=S1(=O)N=C(Oc2ccc(C(F)(F)F)cc2)c2ccccc21`, the Potency result was “inactive”. With `N#Cc1c(-c2ccco2)no[n+]1[O-]`, the Potency result is “inactive”.

Take `O=C1Cc2cc(S(=O)(=O)N3CCN(c4ccc(F)cc4)CC3)ccc2N1`: the Potency entry was “inactive”. `O=C(Nc1ccccc1)c1cccs1`: the Potency result was “inactive”. The entry for `O=[N+]([O-])c1ccccc1S(=O)(=O)Nc1cccc2cccnc12` is “inactive”.

`COc1ccc(NC(=O)c2cnn3c(-c4ccccc4)cc(C)nc23)cc1`: the Potency entry is “inactive”. The value for `CC(C)(C)c1ccc(-c2csc(N3CCC(C(N)=O)CC3)n2)cc1` was “inactive”; that for `Cc1nnc(CN(C)c2ncnc3ccc(-c4ccc5c(c4)OCO5)cc23)o1` was “inactive”; that for `Cc1ccc(OCCn2c(CCNC(=O)Cc3ccccc3)nc3ccccc32)cc1` was “inactive”. The value for `COc1cc(Nc2nc(-c3ccncc3)nc3ccccc23)ccc1NS(C)(=O)=O` was “inactive”; that for `COc1ccc(-c2nnc3n2N=C(c2cc(OC)ccc2OC)CS3)c(OC)c1` was “inactive”. The value for `CCCn1c(-c2ccc(F)cc2)nc2c(NCCCCN(CC)CC)nc(C)nc21` was “inactive”; that for `CCNC(=O)c1ccc(-c2ccc3ncnc(NCc4nc(C)cs4)c3c2)o1` was “inactive”; that for `CCCCN(C)C(=O)Cn1nc(-c2cncnc2)ccc1=O` was “inactive”. In the case of `CCN(CC)c1ccc(NC(=O)CN(C)Cc2c(O)ccc3ccccc23)cc1`, the Potency result is “inactive”.

`O=[S+]([O-])(Nc1cnc2ccccc2c1)c1ccc(NCc2ccc(Cl)cc2O)cc1`: the Potency result is “inactive”. In the case of `CCCn1c(C)nc2c(NCc3ccccc3)nc(C)nc21`, the Potency entry is “inactive”.

For `Cc1c(C(=O)O)[nH]c2c1C(=O)CC(c1ccco1)C2` (stereo not given), the Potency result was “inactive”. `O=C(/C=C/c1ccccc1)Nc1cccc(S(=O)(=O)Nc2ccccc2F)c1`: the Potency entry is “inactive”. For `COc1ccc(C2c3c(n(Cc4ccccc4)cnc3=N)Oc3ccc4ccccc4c32)cc1OC` (stereo not given), the Potency entry was “inactive”. For `c1cc2c(cc1CNc1ccc(N3CCCCC3)cc1)OCO2`, the Potency entry was “inactive”. The entry for `O=C(Nc1cccc(Cc2ccccc2)n1)c1ccc(-c2cccc([N+](=O)[O-])c2)o1` is “inactive”; for `CC(C)(C)OC(=O)N1CCC(C(=O)Nc2ccc([S+](=O)([O-])Nc3nccs3)cc2)CC1` it is “inactive”; for `O=S1(=O)N=C(Oc2ccccc2Br)c2ccccc21` it is “inactive”. In the case of `O=C(O)c1ccc2c(c1)C(=O)N([C@H](Cc1ccc(O)c(O)c1)C(=O)O)C2=O`, the Potency result is “inactive”.
